Screens as filed in PubChem BioAssay.
NIH3T3 tox: kills NIH 3T3 cells | NIH 3T3 viability, CellTiter-Glo ATP luminescence, 48-72 h | Potency, µM (top dose mostly 96.7 µM), usual class: inhibitors | 94,000 tested, 4.3% active; further: nearly all actives have a fitted effect of over 55% in size
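Cytotoxicity was measured by CellTiter-Glo ATP luminescence after 48 or 72 h compound exposure at 37 °C. Mouse NIH 3T3 fibroblasts were seeded at 400 cells/well and dosed by 23 nL pin transfer.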
GPT2 inhibitor: inhibitors of human GPT2 alanine aminotransferase; Q8TD30; Recombinant GPT2, coupled pyruvate oxidase/HRP Amplex Red fluorescence; Potency, µM (top dose mostly 57.7 µM), most hits filed as inhibitors; 100,000 tested, 0.25% active; AID 1671188; further: nearly all actives have a fitted effect of over 60% in size
Target sequence (Q8TD30 whole entry, looked up): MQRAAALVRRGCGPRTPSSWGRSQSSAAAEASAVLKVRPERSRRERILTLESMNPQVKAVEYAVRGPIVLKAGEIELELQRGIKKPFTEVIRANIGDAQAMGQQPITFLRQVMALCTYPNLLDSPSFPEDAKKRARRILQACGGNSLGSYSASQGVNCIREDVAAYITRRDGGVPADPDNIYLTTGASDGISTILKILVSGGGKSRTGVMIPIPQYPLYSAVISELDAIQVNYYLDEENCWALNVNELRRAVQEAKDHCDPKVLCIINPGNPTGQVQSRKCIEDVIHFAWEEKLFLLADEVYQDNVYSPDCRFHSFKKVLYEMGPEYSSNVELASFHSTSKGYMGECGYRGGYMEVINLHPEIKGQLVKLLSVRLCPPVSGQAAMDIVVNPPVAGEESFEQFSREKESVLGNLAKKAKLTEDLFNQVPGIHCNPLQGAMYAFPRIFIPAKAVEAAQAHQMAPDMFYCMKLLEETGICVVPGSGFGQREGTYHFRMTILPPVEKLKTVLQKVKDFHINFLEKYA
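Fluorescence of coupled pyruvate oxidase/HRP/Amplex Red system (50uM Amplex, 30 min, dark) reports pyruvate formed by GPT2. Enzyme reaction: 10ng/uL GPT2, 2mM L-alanine, 250uM a-KG, 30 min room temperature, pH 7.5; 50uM AOA control.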
NPR1 antag: antagonists of human natriuretic peptide receptor Npr1; P16066; HEK293 hNpr1 GloSensor cGMP, ANP-stimulated luminescence; Potency, µM (series often up to 46.3 µM), actives largely listed as inhibitors; 76,000 tested, 1.6% active; AID 1347048; calls by dose curve; further: nearly all actives have a fitted effect of over 60% in size
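HEK293 cells stably expressing human Npr1 and cGMP GloSensor pGS-40F, loaded 2 h with 2% GloSensor reagent, given compound 30 min at room temperature. Luminescence read before and 20 min after 0.1 nM hNppA.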
FLuc inh: blocks purified firefly luciferase enzyme activity. P08659. purified P. pyralis luciferase, luminescence, biochemical. Potency, µM (highest dose often 115 µM), hits mostly inhibitors. 76,000 tested, 2.5% active. AID 1347043; further: nearly all actives have a fitted effect of over 65% in size
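Luminescence read by CCD imaging after purified firefly luciferase (10nM final) was added to substrate buffer holding 10uM D-luciferin and 10uM ATP, pH 7.5, pre-dosed with compound.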
HEK cytotox: cytotoxic compounds in HEK 293 cells; HEK 293 viability, ATP luminescence (CellTiter-Glo), 48-72 h; Potency, µM (highest dose often 115 µM), usual class: inhibitors; 94,000 tested, 6.6% active; further: nearly all actives have a fitted effect of over 60% in size
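qHTS cytotoxicity; HEK 293, 250 cells/well; compound pinned; 48 or 72 hr, 37 degree Celsius, 5% CO2, 95% humidity; CellTiter-Glo, 10 min RT; luminescence (ATP).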
Numbers stand for hits; . = inactive; ? = inconclusive; / = no result shown; ! = repeats disagree; [ ] = dose if it differs, or a comment. The list is not random: actives were taken first. Their share in the collection is about 10%. Unless noted, the call rests on the fitted dose curve; in most records, active means well fitted curve in the direction sought with a large enough effect; inconclusive means small, poorly fitted or top-dose-only effect, or another doubt; inactive means no such curve, though single readings can be large; an effect the other way counts as inactive or inconclusive.

SMILES	NIH3T3 tox	GPT2 inhibitor	NPR1 antag	FLuc inh	HEK cytotox
O=C(Cc1cccc(Cl)c1)NC1CCN(Cc2cccc(-c3ccc(F)c(F)c3)c2)CC1	15.8µM	.	/	/	20µM
Cc1ccc([S+](=O)([O-])NC2CCCN(Cc3ccc(-c4cc(C)cc(C)c4)cc3)C2)cc1 (configuration not stated)	?	.	/	/	40µM
O=C(c1cccc(F)c1)N1CC(Oc2cccc(-c3nc(-c4ccccc4)no3)c2)C1	?	.	.	?	?
COc1ccc(Nc2ncncc2-c2nc(-c3ccccc3)no2)cc1OC	.	.	.	.	.
Cn1ncc2c(C(=O)NCc3ccc(Cl)cc3)cc(-c3ccsc3)nc21	31.6µM	.	/	/	35.5µM
O=C(NCc1ccc(Cl)cc1)c1ccc2nnc(-c3cc(C(F)(F)F)cc(C(F)(F)F)c3)n2c1	?	.	/	/	14µM
COc1ccc(CN2CCCCCNC(=O)CC2c2ccccc2)cc1Cn1ccnc1 (configuration not stated)	40µM	.	.	.	35µM
COCc1ccccc1-c1cn(C)c(=O)n2cc(COc3ccc(Cl)cc3)nc12	?	.	?	.	?
COCc1ccc2c(c1)c(OC(C)(C)C(=O)NCCc1cnc[nH]1)nn2Cc1ccccc1	?	.	.	.	?
c1ccc2c(c1)COC1(CCNC1)CN2CC1CCCC1 (configuration not stated)	35.5µM	.	/	/	50.1µM
O=[S+]([O-])(NC1CCN(Cc2cccc(-c3cccs3)c2)CC1)c1ccccc1	39.8µM	.	/	/	44.7µM
CN1C[C@@H](NC(=O)c2ccc(F)cc2)C[C@H]1c1nc(-c2ccccc2)no1	.	.	.	?	?
N#Cc1ccc(S(=O)(=O)N2CCCCCCNC(=O)CC2c2ccccc2)cc1 (configuration not stated)	?	.	.	.	?
COCCN1CCOC2(CCN([S+](=O)([O-])c3cccc(C)c3)CC2)C1=O	89.1µM	.	.	.	.
O=C(NCCc1ccc(Cl)cc1)c1ccc2nnc(Cc3ccc(Cl)cc3)n2c1	28µM	.	/	/	28µM
COc1ccc(-c2[nH]nc3ncc(-c4cccnc4)nc23)c(C)c1	28µM	.	.	.	?
COc1ccc(-c2cccc(C(=O)N3CCC(NC(=O)c4ccccc4OC)CC3)c2)nn1	.	/	/	/	28µM
O=C(CSCC1CC1)N1CCC2(CCC(=O)N(CCCn3ccnc3)C2)CC1	.	.	.	.	.
NCc1ccc(-c2cc(F)cc(F)c2)cc1	50.1µM	.	/	/	?
CN(C)C(=O)CN1C(=O)CO[C@H](c2ccc(NC(=O)c3ccc(C(F)(F)F)cc3)cc2)[C@H]1CO	.	.	.	?	.
COc1cccc(CNC(=O)c2cc(-c3ccsc3)nc3c2cnn3C)c1	25.1µM	.	/	/	56.2µM
O=C(NCCCc1ccccc1)c1n[nH]c2c1CN(C(=O)c1ccc(F)c(F)c1)CC2	35µM	.	/	/	?
COc1cccc(CNC(=O)[C@@H]2C[C@@H](O)CN2C2CCN(C(=O)c3nccn3C)CC2)c1	.	.	.	.	.
O=C(NCc1ccc(F)cc1)c1nc2sccn2c1-c1cccc(C(F)(F)F)c1	?	.	/	/	63µM
COc1ncccc1-c1cccc(COc2ccc3c(cnn3CC[S+](C)(=O)[O-])c2)c1	?	.	35µM	16µM	28µM
SMILES	NIH3T3 tox	GPT2 inhibitor	NPR1 antag	FLuc inh	HEK cytotox
CCCNC(=O)C1COC2(CCN(C(=O)c3ccc(OC)cc3)CC2)N1C(=O)c1ccc(F)cc1 (configuration not stated)	.	.	.	.	.
CC(=O)c1ccc(NC(=O)N2C[C@@H]3C[C@H](C2)c2ccc(NC(=O)Nc4cccc(F)c4)c(=O)n2C3)cc1	.	.	.	35.5µM	.
Cc1cc(=O)n(CC(=O)Nc2ccc(Cl)cc2)c(N2CCC(C)CC2)n1	?	.	.	.	39.8µM
C[C@@H](NS(C)(=O)=O)c1c(-c2ccc(F)cc2)noc1C(=O)O	.	.	.	.	.
COCCN[C@@H]1C[C@@H]2c3[nH]c4ccccc4c3C[C@@H](C(=O)OC)N2[C@H](c2ccc(F)c(F)c2)C1	25µM	.	?	.	22µM
O=C(c1cc2n(n1)CC(c1ccc(Cl)cc1)OC2)N1CCN(c2ccccn2)CC1 (configuration not stated)	?	.	.	.	?
CCOc1ccccc1NC(=O)Cn1c(C)cc2nc3n(c(=O)c21)CCCCC3	.	.	.	.	.
c1cc(-c2cnc([C@@H]3COCCN3C3CCCCC3)[nH]2)ccn1	.	.	.	.	.
Cc1ccccc1C(=O)N1CCC(N2C(=O)c3c(c(C)nn3-c3ccccc3)C2C2CC2)C1 (configuration not stated)	?	/	/	/	28µM
Clc1cccc(-c2ccc(CNc3ncncn3)o2)c1	?	.[11.5 µM]	?	?	32µM
Cc1cc(C)cc(-c2ccc(CN3CCCC(c4nc5ccc(F)cc5c(=O)[nH]4)C3)cc2)c1 (configuration not stated)	18µM	.	.	.	40µM!
CN1CC(=O)N(C2CCNC2)Cc2c1ncnc2N1CCC(c2ccccc2)CC1 (configuration not stated)	.	.	/	/	.
O=C(C[C@@H]1CCNC[C@@H]1Cc1cc(-c2ccc(F)cc2)on1)NCc1ccccc1	112µM	.	.	.	100µM
Cc1ccc(-c2ccccc2CN2CCN(C(=O)NC3CCCC3)CC2)cc1Cl	20µM	.	/	/	22µM
Cc1ccc(C)c(S(=O)(=O)N2CCCC(Cn3c(C4CC4)nc4cccnc43)C2)c1 (configuration not stated)	?	.	.	.	40µM
CC1=C[C@@H](CNC(=O)c2ccncc2)[C@H](C(C)C)C[C@H]1Cc1nnc(-c2ccncc2)o1	?	.	?	.	79µM
COCCc1noc([C@@H]2CC(F)(F)CN2C(=O)c2ocnc2C)n1	.	.	.	.	.
O=C([C@@H]1C[C@H](F)CN1S(=O)(=O)c1ccc(F)c(Cl)c1)N1CCCCC1	.	.	.	.	.
CC(C)c1nc2c(c(-c3ccc(O)cc3)n1)CCN(Cc1ccc(F)cc1)CC2	?	.	.	.	?
O=C(Nc1cccc(F)c1)c1cc(-c2ccc[nH]2)n[nH]1	.	.	?	2.2µM	.
OCc1ccc(CN2Cc3[nH]cnc3C[C@H]2c2nc(-c3ccncc3)no2)o1	.	.	.	?	.
CS(=O)(=O)N1CCCN(C(=O)c2ccc(C#N)cc2)CCNC(=O)CC1c1ccccc1 (configuration not stated)	.	.	.	.	.
Cc1c(-c2ccccc2F)[nH]c2ccc(CNC(=O)CCC3=NNC(=O)CC3)cc12	?	.	.	?	?
O=C(C1CCCC1)N1CC2(CCCN(Cc3ccc(Cl)cc3)C2)Cc2ccccc21 (configuration not stated)	?	.	/	/	40µM
